These results are taken from PubChem BioAssay (NCATS).

The nature of experiment [1]: Validation of Assay for Modulators of Lamin A Splicing (AID 1459; active means well fitted curve in the direction sought with a large enough effect in the signal ratio; the % refers to the signal ratio;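 further: cells exposed to compound for two days before reading; 0% is about no effect; ratio rise marks activators and ratio drop marks inhibitors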). An outline of the steps: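 Splicing correction is reported by an EGFP-containing lamin A minigene in stably transfected S3 HeLa cells, while DsRed2 controls for viability and nonspecific signal. Cells are exposed to compounds for 48 hrs before the GFP over RFP ratio is taken.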
The nature of experiment [2]: qHTS Assay for Lipid Storage Modulators (AID 1519; calls by dose curve; on activity change, negative = inhibition: on the % scale 0 is the no-effect control and ±100 the full control effect). Conditions: Drosophila S3 cells, BODIPY lipid droplet/cell ratio, laser cytometry, cells loaded with oleic acid; for activity change, negative = inhibition: at 57.5 µM (top of the series). An outline of the steps: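 Cells seeded at 5,000 per well were treated with compounds over a concentration series and loaded with oleic acid (400 uM, as added). Lipid droplet fluorescence (488 nm excitation, 500-530 nm channel) was read by laser-scanning cytometry and normalized to 20 uM Triacsin C.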
In general terms: Quantitative high-throughput screening tests each substance at several concentrations.

The target in experiment [3] is DNA repair nuclease/redox regulator APEX1 (Homo sapiens) (UniProt P27695). Briefly: qHTS Validation Assay for Inhibitors of the Human Apurinic/apyrimidinic Endonuclease 1 (APE1) (AID 1705;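 further: TAMRA fluorescence gain over two minutes as APE1 cuts a quenched THF abasic duplex; on the % scale 0 is the no-effect control and ±100 the full control effect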). In a few lines: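 Endonuclease activity of human APE1 is followed as dequenching when the enzyme incises a tetrahydrofuran abasic site in a short duplex labelled 5'-TAMRA/3'-BHQ-2 (50 nM final), after 15 min enzyme–compound preincubation at room temperature.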
Chain of DNA repair nuclease/redox regulator APEX1 (Homo sapiens) (P27695 whole entry, looked up): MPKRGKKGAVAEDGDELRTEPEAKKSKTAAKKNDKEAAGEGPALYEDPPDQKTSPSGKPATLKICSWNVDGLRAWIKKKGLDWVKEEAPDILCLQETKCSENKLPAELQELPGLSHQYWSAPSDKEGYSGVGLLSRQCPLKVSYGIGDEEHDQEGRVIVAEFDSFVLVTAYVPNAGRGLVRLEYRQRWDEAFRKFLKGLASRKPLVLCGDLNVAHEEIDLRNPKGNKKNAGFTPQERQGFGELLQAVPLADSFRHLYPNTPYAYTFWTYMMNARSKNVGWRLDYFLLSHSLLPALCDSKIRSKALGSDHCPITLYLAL

The nature of experiment [4]: Counterscreen for APE1 Inhibitors: Fluorescent Dye Displacement Validation Assay (AID 1707).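 Further: plate controls were ThO with dsDNA and no compound for no effect and ThO without dsDNA for full effect.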 In a few lines:
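Thiazole Orange displacement from dsDNA: 250 nM ThO with 50 nM TAMRA-labelled abasic-site (tetrahydrofuran) duplex in 50 mM Tris-HCl pH7.5, 50mM NaCl, 2 mM MgCl2, 0.01% Tween-20. Loss of endpoint fluorescence (ex 480 nm, em 540 nm) flags DNA binders.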
For orientation: Counterscreens check selectivity or assay interference.

The target of experiment [5] is Endonuclease 4 (Escherichia coli (strain K12)) (UniProt P0A6C1). Kind of experiment: Counterscreen for APE1 Inhibitors: qHTS Validation Assay for Inhibitors of Endonuclease IV (AID 1708). Further: on the % scale 0 is the no-effect control and ±100 the full control effect. In a few lines: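 E. coli EndoIV at 2 nM final, preincubated 15 min at room temperature with compound, then 50 nM TAMRA/BHQ-2 THF abasic-site duplex added. Buffer: 50 mM Tris-HCl pH 7.5, 50 mM NaCl, 2 mM MgCl2, 1 mM DTT, 0.01% Tween-20. Kinetic fluorescence increase, third minus first read.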

A short description of experiment [6]: qHTS for differential inhibitors of proliferation of Plasmodium falciparum line 7G8 (AID 1815).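 Further: parasite growth measured after three days of incubation.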 Further: potency means the concentration at half of the fitted maximal effect.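 On activity change, negative = inhibition: plate controls were vehicle wells for no effect and reference inhibitor wells for full effect.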
The nature of experiment [7]: qHTS for differential inhibitors of proliferation of Plasmodium falciparum line GB4 (AID 1816).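 Further: parasite growth measured after 72 h incubation; 0% = vehicle DMSO and -100% = reference inhibitor.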 To be noted: Potency: Plasmodium falciparum GB4 proliferation inhibition.
A short description of experiment [8]: qHTS for differential inhibitors of proliferation of Plasmodium falciparum line 3D7 (AID 1876).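 Further: parasite growth measured after three days of culture; 0% = vehicle wells and -100% = reference inhibitor wells.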
The nature of experiment [9]: qHTS for differential inhibitors of proliferation of Plasmodium falciparum line D10 (AID 1877).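 Further: parasites grown with compound for 72 h before DNA staining; plate controls were vehicle wells for no effect and reference inhibitor wells for full effect.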
The target of experiment [10] is Alpha-galactosidase A (Homo sapiens) (UniProt P06280). Briefly: Counterscreen for Glucocerebrosidase Inhibitors: qHTS Assay for Human alpha-Galactosidase at pH 4.5 (AID 992). Further: 0% is about no effect. An outline of the steps:
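Enzyme at 2 nM final was combined with compound (0.7 nM to 77 uM) and 80 uM 4-methylumbelliferyl alpha-D-galactopyranoside in 50 mM citric acid, 0.005% Tween-20, pH 4.5. After 20 min at room temperature, fluorescence was read (Ex 365/Em 440 nm); AC50 came from Hill fits.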

Experiment [11] concerns the target alpha-glucosidase (Oryza sativa, rice) (UniProt Q653V4). Briefly: Counterscreen for Glucocerebrosidase Inhibitors: qHTS Assay for Rice alpha-Glucosidase at pH 5.0 (AID 997).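 Further: 0% = full activity with enzyme and -100% = basal without enzyme.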 In a few lines: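 Rice alpha-glucosidase (4 nM final) with 400 uM 4-methylumbelliferyl-alpha-D-glucopyranoside in citrate buffer pH 5.0, 20 min at room temperature, stopped at pH 10; fluorescence 365/440 nm, compounds 0.7 nM–77 uM, AC50 from Hill fits.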

[12] abbreviates: measured here: cell count channel max response.
[13] abbreviates: measured here: lipid channel max response.

The structures appear in SMILES notation. Several values for one entry are separate records, joined by “and”; a condition that tells them apart may be missing. Identical values can stand only once. Inconclusive results are not listed. Activity calls are given as the source filed them. Unless noted, the call rests on the fitted dose curve; in most records, active means well fitted curve in the direction sought with a large enough effect; inconclusive means small, poorly fitted or top-dose-only effect, or another doubt; inactive means no such curve, though single readings can be large; an effect the other way counts as inactive or inconclusive.

Chain of Alpha-galactosidase A (Homo sapiens) (P06280 whole entry, looked up): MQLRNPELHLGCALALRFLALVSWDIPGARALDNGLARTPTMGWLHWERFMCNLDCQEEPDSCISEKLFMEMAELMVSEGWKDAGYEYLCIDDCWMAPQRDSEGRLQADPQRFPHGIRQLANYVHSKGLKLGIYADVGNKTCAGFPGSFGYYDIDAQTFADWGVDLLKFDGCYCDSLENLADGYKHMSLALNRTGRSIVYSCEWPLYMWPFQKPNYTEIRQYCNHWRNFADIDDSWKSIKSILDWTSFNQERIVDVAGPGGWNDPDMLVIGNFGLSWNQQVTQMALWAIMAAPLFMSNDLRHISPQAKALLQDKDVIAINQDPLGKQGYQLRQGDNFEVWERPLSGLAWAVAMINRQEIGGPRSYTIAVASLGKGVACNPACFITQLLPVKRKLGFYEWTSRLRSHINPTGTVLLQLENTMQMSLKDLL

Take `NC(C(=O)N[C@@H]1C(=O)N2C(C(=O)O)=C(Cl)CS[C@H]12)c1ccccc1` (stereo partly specified): the call in experiment [1] was inactive. The activity change, negative = inhibition in [2] is -2.36% (inactive). Further, the max response in experiment [2] (setting [12]) is -29.4%; in experiment [2] (setting [13]) it was -32.3%. Also, the Potency entry in [3], in experiment [4], in experiment [5], in experiment [6], in experiment [7] and in experiment [8] was “inactive” throughout. In addition, the Potency entry in experiment [9] was “inactive”.

As for `N[C@@H](CCCC(=O)O)C(=O)O`, the result in experiment [1] was inactive. In [2], the activity change, negative = inhibition was 0.27% (inactive). Further, the max response in experiment [2] (setting [12]) was -26.7%; in experiment [2] (setting [13]), -26.8%. The Potency entry in experiment [3], in experiment [4], in experiment [5], in experiment [6], in experiment [7] and in experiment [8] was “inactive” each time. Also, the Potency entry in experiment [9] is “inactive”.

Regarding `O=c1onc2n1-c1cc(Br)ccc1OC2`, the result in experiment [10], in [11] and in [1] was inactive. For the same compound, the activity change, negative = inhibition in experiment [2] was 3.14% (inactive). Moreover, the max response came out at 64.2% in experiment [2] (setting [12]) and 68.1% in experiment [2] (setting [13]). Besides, the Potency result in experiment [3], in experiment [4], in [5], in experiment [6], in [7] and in [8] was “inactive” each time. The Potency result in [9] was “inactive”.

On to `NCCCCN=C(N)N`, for which the result in experiment [10], in experiment [11] and in [1] was inactive. The activity change, negative = inhibition in [2] is 6.41% (inactive). Besides, the figures for the max response in [2] (setting [12]) and in experiment [2] (setting [13]) were 4.55% and 23.5%, respectively. Moreover, the Potency entry in experiment [3], in experiment [4], in experiment [5], in [6], in experiment [7] and in experiment [8] was “inactive” in each case. Besides, in experiment [9], the Potency entry is “inactive”.

For the compound `Cn1c(=O)c2c(nc(/C=C/c3cccc(Cl)c3)n2C)n(C)c1=O`, the compound was called inactive in [1]. Further, the activity change, negative = inhibition in experiment [2] was -4.15% (inactive). In addition, the max response in experiment [2] (setting [12]) was -60.2%; in experiment [2] (setting [13]) it was -62%. Also, the Potency result in experiment [3], in [4] and in [5] was “inactive” throughout. Also, the Potency in experiment [6] is 10 µM (active).

On to `N[C@@H](CS(=O)O)C(=O)O`, for which the compound was called inactive in [10], in [11] and in experiment [1]. The activity change, negative = inhibition in experiment [2] is 4.63% (inactive) and 1.31% (inactive). In addition, the max response in [2] (setting [12]) was 10.5% and -12.6%; in experiment [2] (setting [13]) it was 17.1% and -9.76%. The Potency entry in [3], in experiment [4], in experiment [5], in experiment [6], in experiment [7] and in [8] was “inactive” throughout. Besides, in [9], the Potency result is “inactive”.

For the compound `O=C(O)C1CCCNC1` (stereo unspecified), the compound was classed as inactive in experiment [1]. Also, the activity change, negative = inhibition in experiment [2] is 0.3% (inactive). Further, the max response was 0.529% in experiment [2] (setting [12]) and 0.762% in experiment [2] (setting [13]). In addition, the Potency result in experiment [3], in experiment [4], in experiment [5], in experiment [6], in experiment [7] and in experiment [8] was “inactive” throughout. Also, the Potency entry in experiment [9] is “inactive”.

Turning to `CSC(=N)N`, the outcome in [10], in experiment [11] and in experiment [1] was inactive. Also, the activity change, negative = inhibition in [2] was -0.307% (inactive). Besides, the results for the max response in [2] (setting [12]) and in experiment [2] (setting [13]) were 53.5% and 52.9%, respectively. Also, the Potency entry in experiment [3], in experiment [4], in experiment [5], in experiment [6], in experiment [7] and in [8] was “inactive” in each case. Besides, in [9], the Potency entry was “inactive”.

Regarding `Cc1cc2c(cc1Cl)N(C(=O)Nc1ccnc3ccccc13)CC2`, the compound was called inactive in experiment [10], in [11] and in experiment [1]. For the same compound, the activity change, negative = inhibition in experiment [2] was 3.56% (inactive). For the same compound, the results for the max response in experiment [2] (setting [12]) and in experiment [2] (setting [13]) were 57.9% and 64%, respectively. Also, the Potency entry in [3], in experiment [4], in experiment [5], in experiment [6], in experiment [7] and in [8] was “inactive” in each case. For the same compound, in experiment [9], the Potency result was “inactive”.
